# Test results reported in PubChem BioAssay (NCATS).
# Results filed as inconclusive are left out. A call without a number means that no potency is given here. The source made the active and inactive calls. Calls follow the shape of the dose curve; as a rule, active = well fitted curve in the direction sought with a large enough effect; inconclusive = small, poorly fitted or top-dose-only effect, or another doubt; inactive = no such curve, though single readings can be large; an effect the other way counts as inactive or inconclusive.
# How the values were obtained:
# [1] = target: ATP-dependent 6-phosphofructokinase (Trypanosoma brucei brucei) (UniProt O15648); assay: qHTS Assay to Find Inhibitors of T. brucei phosphofructokinase: hit validation (AID 492961);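 also: luminescence reports ADP formed as PFK phosphorylates fructose-6-phosphate with ATP; series mostly up to about 51 µM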
# Chain of ATP-dependent 6-phosphofructokinase (Trypanosoma brucei brucei) (O15648 whole entry, looked up): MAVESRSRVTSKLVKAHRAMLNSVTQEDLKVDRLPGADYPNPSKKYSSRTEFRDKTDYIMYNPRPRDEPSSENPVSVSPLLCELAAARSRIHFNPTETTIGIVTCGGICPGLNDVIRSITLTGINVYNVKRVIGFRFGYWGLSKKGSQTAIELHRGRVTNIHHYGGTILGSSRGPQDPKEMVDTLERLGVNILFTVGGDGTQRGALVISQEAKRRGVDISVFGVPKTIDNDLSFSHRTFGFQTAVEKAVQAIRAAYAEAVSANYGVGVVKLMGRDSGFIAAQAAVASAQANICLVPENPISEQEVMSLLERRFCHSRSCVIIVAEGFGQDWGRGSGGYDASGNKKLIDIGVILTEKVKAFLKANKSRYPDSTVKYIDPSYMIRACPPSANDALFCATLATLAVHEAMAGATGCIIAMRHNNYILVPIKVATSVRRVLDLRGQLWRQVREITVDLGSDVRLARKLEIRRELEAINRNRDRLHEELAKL
# In short: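 Percent activity derived from corrected luminescence, normalized between 0x and 1x enzyme controls, then fitted to concentration-response curves. Conditions: 1.25 nM PFK, 0.1 mM ATP, 0.5 mM F6P, 45 min RT.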
# [2] = target: Ubiquitin carboxyl-terminal hydrolase 1 (Homo sapiens) (UniProt O94782); assay: Inhibitors of USP1/UAF1: Pilot qHTS (AID 504865); also: nearly all actives have a fitted effect of over 35% in size; also: potency is read from the fitted curve at half-maximal effect
# Chain of Ubiquitin carboxyl-terminal hydrolase 1 (Homo sapiens) (O94782 whole entry, looked up): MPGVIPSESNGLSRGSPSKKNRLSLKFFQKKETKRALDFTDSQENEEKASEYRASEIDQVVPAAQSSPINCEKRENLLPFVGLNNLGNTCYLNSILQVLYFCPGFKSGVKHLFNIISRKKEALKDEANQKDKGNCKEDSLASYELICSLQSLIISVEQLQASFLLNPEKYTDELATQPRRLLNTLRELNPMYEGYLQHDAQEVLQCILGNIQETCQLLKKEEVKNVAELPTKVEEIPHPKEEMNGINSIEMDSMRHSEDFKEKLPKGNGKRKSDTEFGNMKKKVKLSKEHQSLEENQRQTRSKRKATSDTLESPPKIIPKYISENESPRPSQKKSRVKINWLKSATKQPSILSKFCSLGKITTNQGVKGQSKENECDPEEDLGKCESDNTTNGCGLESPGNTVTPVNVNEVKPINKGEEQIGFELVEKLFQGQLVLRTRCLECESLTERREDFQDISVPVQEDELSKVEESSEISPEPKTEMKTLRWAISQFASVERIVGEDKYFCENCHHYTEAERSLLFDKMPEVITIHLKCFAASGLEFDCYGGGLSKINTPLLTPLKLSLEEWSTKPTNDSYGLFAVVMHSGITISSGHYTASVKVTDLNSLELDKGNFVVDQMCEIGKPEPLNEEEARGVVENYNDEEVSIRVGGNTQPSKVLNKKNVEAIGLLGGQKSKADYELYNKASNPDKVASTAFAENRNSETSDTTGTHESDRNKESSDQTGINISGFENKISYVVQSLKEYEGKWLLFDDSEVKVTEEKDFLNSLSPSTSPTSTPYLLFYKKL
# In short: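 USP1/UAF1 complex at 1 nM preincubated 15 min at room temperature with compound, then Ub-Rho substrate added at 150 nM final. Fluorescence (480/540 nm) read kinetically in 50 mM HEPES pH 7.8, 0.5 mM EDTA, 1 mM TCEP, 0.1 mg/ml BSA, 0.01% Tween-20.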
SMILES,outcome [1],Potency [2]
C#C[C@]1(O)CC[C@H]2[C@@H]3CCc4cc(OC5CCCC5)ccc4[C@H]3CC[C@@]21C,inactive,
CCCCCCCCCCCCCCNCCO,inactive,
O=C(Nc1ccc(Oc2ccc(Cl)cc2)c(Cl)c1)c1cc(I)cc(I)c1O,inactive,
CC(Cc1cccc(C(F)(F)F)c1)NCCOC(=O)c1ccccc1 (configuration not stated),inactive,
c1ccc(OCc2ccc(CCCN3CCOCC3)cc2)cc1,inactive,inactive
Cc1c(C)n(CCN(C)C)c2ccc(C(=O)OCCN(C)C)cc12,inactive,inactive
CC(=O)N(O)CCCCCNC(=O)CCC(=O)N(O)CCCCCNC(=O)CCC(=O)N(O)CCCCCN,inactive,inactive
Cc1ccc(C(=O)C(C)CN2CCCCC2)cc1 (configuration not stated),inactive,inactive
CCCCCCCCCCCCCCCCCC(=O)OCC(O)CO (configuration not stated),inactive,
Cc1c(F)c(N2CCNC(C)C2)cc2c1c(=O)c(C(=O)O)cn2C1CC1 (configuration not stated),inactive,inactive
O=C(OCCOCCO)c1ccccc1Nc1cccc(C(F)(F)F)c1,inactive,
COCc1c(C(C)C)nc(C(C)C)c(/C=C/[C@@H](O)C[C@@H](O)CC(=O)O)c1-c1ccc(F)cc1,inactive,inactive
Cc1ncc(CSSCc2cnc(C)c(O)c2CO)c(CO)c1O,inactive,inactive
COc1cc2c(cc1OC)C(C(C(=O)N(CCc1ccc(OC)c(OC)c1OC)CCc1ccc(OC)c(OC)c1OC)c1ccccc1)=NCC2 (configuration not stated),inactive,
Oc1ccc(Cl)c2cccnc12,inactive,inactive
CN(C(=O)CN(CCO)CC(=O)N(C)C(C)(C)Cc1ccccc1)C(C)(C)Cc1ccccc1,inactive,inactive
Cc1c(C(C)C)c(=O)n(-c2ccccc2)n1C,inactive,inactive
OCc1ccccc1O,inactive,inactive
CC(C)=CCC1C(=O)N(c2ccccc2)N(c2ccccc2)C1=O,inactive,inactive

SMILES,outcome [1],Potency [2]
CCCCOc1cc(C(=O)NCCN(CC)CC)c2ccccc2n1,inactive,inactive
CCN(CC)CCOC(=O)C(c1ccccc1)C1CCCCC1 (configuration not stated),inactive,inactive
NC(=O)C(=O)N/N=C/c1ccc([N+](=O)[O-])o1,inactive,inactive
O=C1c2ccccc2C(=O)C1c1ccccc1,inactive,inactive
O=C1OCCN1/N=C/c1ccc([N+](=O)[O-])o1,inactive,inactive
CCOc1ccc(NC(=O)CC(C)O)cc1 (configuration not stated),inactive,inactive
C[C@@H](CN(C)C)CN1c2ccccc2Sc2ccccc21,inactive,inactive
CCCCc1nc(Cl)c(CO)n1Cc1ccc(-c2ccccc2-c2nn[nH]n2)cc1,inactive,inactive
CO/N=C1\CN(c2nc3c(cc2F)c(=O)c(C(=O)O)cn3C2CC2)CC1CN (configuration not stated),inactive,inactive
CCOc1ccc2nc3cc(N)ccc3c(N)c2c1,inactive,50.1 µM (active)
CCCCN1CCCC1C(=O)Nc1c(C)cc(C)cc1C (configuration not stated),inactive,inactive
C[C@@H]1CN(CCCn2c3ccccc3c3ccccc32)C[C@H](C)N1,inactive,inactive
Cc1ccc(O)c2ncccc12,inactive,inactive
CN1CCC(=C2c3ccccc3Sc3ccccc32)CC1,inactive,39.8 µM (active)
c1ccc(CNCCNCc2ccccc2)cc1,inactive,inactive
Cc1c(C(N)=O)cc([N+](=O)[O-])cc1[N+](=O)[O-],inactive,inactive
CCOC(=O)COc1ccc2c(C)c(CCN(CC)CC)c(=O)oc2c1Cl,inactive,inactive
Nc1ccc(C(=O)Nc2ccccc2N)cc1,inactive,inactive
